# About 83,000 compounds went through this panel and 20% of them were active in at least one assay; those are over-represented in the sample as a whole.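 Step 1: grow cells in 96-well plates. Step 2: add test compound at a single concentration. Step 3: incubate 48 h. Step 4: record percent growth.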 A number with no mark means an inactive call. The source made the active and inactive calls. The calls were made as follows: active = growth percent below 10; inactive = the rest.
# Key:
# Experiment in all cases: NCI-60 one-dose screen, 48 h (100 = growth as untreated, 0 = no growth, -100 = all killed)
# Conditions in all cases: 10 µM unless noted
# [1] = tested on: DU-145 prostate
# [2] = tested on: K-562 leukemia
# [3] = tested on: MALME-3M melanoma
# [4] = tested on: MDA-MB-231 breast
# [5] = tested on: RXF 393 renal
# [6] = tested on: SF-268 CNS
# [7] = tested on: SF-295 CNS
# [8] = tested on: SF-539 CNS
# [9] = tested on: UACC-257 melanoma
# [10] = tested on: M14 melanoma
# [11] = tested on: HCT-15 colon
# [12] = tested on: HT29 colon
# [13] = tested on: SNB-75 CNS
# [14] = tested on: SNB-19 CNS
# [15] = tested on: U251 CNS
# [16] = tested on: PC-3 prostate
# [17] = tested on: SK-MEL-5 melanoma
# [18] = tested on: UACC-62 melanoma
# [19] = tested on: LOX IMVI melanoma
# [20] = tested on: SK-MEL-28 melanoma
Compound,growth [1],growth [2],growth [3],growth [4],growth [5],growth [6],growth [7],growth [8],growth [9],growth [10],growth [11],growth [12],growth [13],growth [14],growth [15],growth [16],growth [17],growth [18],growth [19],growth [20]
N#Cc1nc(C#N)c(Sc2ccccc2)c(Sc2ccccc2)c1Sc1ccccc1,-47.8% (active),-41.2% (active),-20.6% (active),-32.7% (active),-38.7% (active),-67.6% (active),1.87% (active),-86.6% (active),-59.2% (active),-28.9% (active),-53.7% (active),-67.2% (active),-61.2% (active),-45.7% (active),-81.9% (active),21.5%,-93.2% (active),-57.2% (active),-79.2% (active),-84.3% (active)
COc1cc(/C=C/C(=O)c2c(C)nc3ccccc3c2/C=C/c2ccc(C)cc2)cc(OC)c1OC,14.7%,12%,39.5%,16.6%,3.96% (active),44.7%,38.8%,19.5%,43.8%,23.9%,-19.4% (active),14%,22.7%,40.1%,20.9%,25.8%,26%,25.6%,-22.8% (active),20.3%
COc1ccc(NC(=O)CSc2nnc(-c3cc(-c4ccc(S(N)(=O)=O)cc4)nc4ccccc34)n2-c2ccccc2)cc1,96.6%,66.4%,77.5%,72.8%,81.9%,68.6%,94.5%,78.4%,103%,86.1%,89%,86.4%,55.7%,82.5%,85.5%,65.9%,74.6%,65.3%,90.3%,80.6%
CC(=O)[C@@H]1CC[C@]2(COS(=O)(=O)c3ccc(C)cc3)CC[C@]3(C)[C@H](CC[C@@H]4[C@@]5(C)CCCNC(C)(C)[C@@H]5CC[C@]43C)[C@@H]12,86.6%,2.27% (active),88.1%,96.4%,63.9%,73.2%,101%,77.4%,49.9%,79%,32%,2.18% (active),83.2%,91.7%,61.8%,56.8%,76.2%,58.9%,14%,85.6%
Cc1c(C(=O)NC(Cc2ccccc2)C(O)C(=O)NCc2ccc(F)cc2)[nH]c2ccccc2c1=O (stereo not given),109%,94.2%,111%,102%,114%,104%,103%,108%,103%,109%,103%,102%,99.1%,100%,90.2%,103%,103%,111%,101%,107%
O=C1CCc2c(sc3[nH]c(=S)n(-c4ccc(OC(F)(F)F)cc4)c(=O)c23)C1,81.2%,18%,68%,61.4%,37.3%,25.6%,17.2%,19%,85.9%,59.6%,40.4%,104%,27.4%,17.1%,21.6%,16.1%,22.6%,10.8%,20.6%,43.2%
CCOc1c(C#N)nnc2c(C#N)c(NC(=O)c3ccccc3)nn12,109%,98.6%,103%,100%,110%,98.8%,104%,95.3%,97%,99.1%,106%,106%,79.8%,100%,95.6%,100%,99.4%,101%,95.5%,104%
CCn1c(C)nc2cc(C(N)=O)ccc21,110%,102%,96.4%,113%,93.4%,104%,238%,96.4%,87.9%,95.5%,92.8%,98.7%,90.2%,104%,95.4%,101%,112%,89.2%,91.6%,113%

# Source: PubChem BioAssay (NCI)
